For orientation: IC50 means the concentration that inhibits the measured activity by half.

This is an account of results in PubChem BioAssay AID2496 (Sanford-Burnham Center for Chemical Genomics, 2010).

A number with no mark means an inactive call. Rule as the data show it: active = IC50 below about 40 µM; inactive = the rest. A value given as a limit tells only on which side of the number the result lay.

A short description of this assay: compound optical interference in time-resolved FRET – biochemical, fluorescence ratio, artefact control, SAR follow-up (AID 2496). To be noted: HTRF spectral interference counter-screen. A general note: TR-FRET usually uses a lanthanide donor and a delayed reading to cut background.

In the case of `O=C(c1ccc2nc(-c3ccco3)c(-c3ccco3)nc2c1)N1CCC2(CC1)OCCO2`, the IC50 was greater than 50 µM.
